The list is not random: actives were taken first. Their share in the collection is about 3.4%.
TEAD-YAP block: TEAD-YAP interaction inhibition, primary screen, TEAD-YAP interaction inhibitor project, luminescence, HEK-TIYL cells; inhibition, % at 9.12 µM; AID 1259422, 2018; 640,000 tested, 1.4% active; TEAD-Gal4/YAP UAS-luciferase luminescence; in the data active means inhibition above about 32%;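 further: 0% = median of test compound wells and 100% = reference inhibitor wells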
MITF primary: MITF inhibitors, primary screen, biochemical, AlphaScreen, human | inhibition, % at 2.6 µM | 650,000 tested, 0.91% active | AlphaScreen MITF homodimerization, bead proximity signal | AID 1259374, 2018 | Microphthalmia-associated transcription factor (Homo sapiens), O75030; in the data active means inhibition above about 50%;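 further: 0% = vehicle wells with protein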
GPR151 activ: activators of human GPR151, primary screen, cell-based, PathHunter beta-arrestin, luminescence; G-protein coupled receptor 151 (Homo sapiens), Q8TDV0; PathHunter beta-arrestin GPR151 cells; activation, % at 11.2 µM; 650,000 tested, 1% active; in the data active means activation above about 4.9%;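 further: 0% = median of compound wells and 100% = cells with positive control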
FBW7 activator: FBW7 E3 ligase activators, primary screen, biochemical, AlphaScreen, human. F-box/WD repeat-containing protein 7 (Homo sapiens), Q969H0. AlphaScreen FBW7–phospho-cyclin E peptide binding, activator screen. normalized activity (activation), % at 26.1 µM. 650,000 tested, 0.13% active. AID 1259310, 2017; in the data active means normalized activity above about 1.9%;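 further: purified mutant Fbw7 with reduced substrate affinity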
GPR151 confirm: GPR151 activators, triplicate retest, confirmation, cell-based, PathHunter beta-arrestin, luminescence | AID 1508609, 2020 | activation, % at 11.2 µM | shares compounds with GPR151 activ | GPR151 PathHunter beta-arrestin cells, 90 min; % of EA-reagent control over plate median | 6,700 tested, under 10 active;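 active means mean percent activation across replicates above the confirmation screen cutoff of 4.91%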
GPR119 ag: GPR119 activators in beta-arrestin cells, counter-screen for GPR151 activator project, cell-based, PathHunter beta-arrestin, luminescence, triplicate | AID 1508611, 2020 | 6,700 tested, 0.3% active | 90 min; 0 = compound-well median, 100 = enzyme-acceptor control | activation, % at 11.2 µM | shares compounds with GPR151 activ;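 active means mean percent activation in the counterscreen above 29.09%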;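 further: counterscreen on off-target GPR119 to flag nonselective hits from the GPR151 activator screen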
Target sequence (Q8TDV5 whole entry, looked up): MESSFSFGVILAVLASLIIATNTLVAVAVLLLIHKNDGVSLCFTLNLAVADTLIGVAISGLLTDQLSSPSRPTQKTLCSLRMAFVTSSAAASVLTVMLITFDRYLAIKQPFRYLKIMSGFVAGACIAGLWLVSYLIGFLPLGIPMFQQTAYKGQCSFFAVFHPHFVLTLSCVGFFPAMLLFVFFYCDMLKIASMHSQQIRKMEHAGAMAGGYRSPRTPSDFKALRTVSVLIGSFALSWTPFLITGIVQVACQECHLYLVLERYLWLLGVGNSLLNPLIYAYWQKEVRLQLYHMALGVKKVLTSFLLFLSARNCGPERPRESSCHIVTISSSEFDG
Numbers without * were called inactive; · = not tested or not shown.

SMILES	TEAD-YAP block	MITF primary	GPR151 activ	FBW7 activator	GPR151 confirm	GPR119 ag
CCn1cnc2sc(C(=O)Nc3ccc(C)cc3)c(C)c2c1=O	-61	-4	-1	0	·	·
O=C(NCCN1CCOCC1)c1nn2c(c1Cl)NC(c1ccc(Br)cc1)CC2C(F)(F)F (centres undefined)	-2	-2	0	0	·	·
CSc1ccc(C2SCC(=O)N2c2ccc(Cl)c(Cl)c2)cc1 (centres undefined)	-6	4	0	0	·	·
O=C(CCCC(=O)N(CC(=O)NC1CCCCC1)CC1CCCO1)Nc1ccccn1 (centres undefined)	0	-1	8.7*	0	1	8
Brc1ccc(C2N(c3ccccc3)CCN2c2ccccc2)s1	-17	0	0	0	·	·
CCOc1cc(C(=O)Nc2nc(-c3ccc(Oc4ccccc4)cc3)cs2)cc(OCC)c1OCC	12	-10	0	0	·	·
CN(C)S(=O)(=O)NCCCNc1ccc([N+](=O)[O-])cc1	10	1	0	1	·	·
Cc1ncc2c(c1CNC(=O)Cc1cccs1)CCN(C(=O)CCC1CCCC1)C2	-8	9	0	0	·	·
COc1ccc(CC2(CCC(=O)NCc3cnn(C)c3C)CCC(=O)N2)c(F)c1 (centres undefined)	-1	-7	5.1*	0	1	10
CC1(C)CC(=O)C(C=NCCc2cccc(Cl)c2)=C(O)C1	21	6	5.4*	0	-1	-16
Cc1nc(N2CCCCC2)c2c(C)c(C(=O)N3CCN(c4ccc(F)cc4)CC3)sc2n1	2	-8	1	0	·	·
C#CCN1C(=O)S/C(=C/c2ccc(C(=O)OC)cc2)C1=O	2	-6	5.9*	0	0	-5
COc1ccc(S(=O)(=O)Nc2ccc3oc4c(c3c2)CCCC4)cc1[N+](=O)[O-]	10	-4	6.4*	0	0	1
O=C1NC(=S)N/C1=C/c1ccccc1Cl	6	10	0	0	·	·
O=C(COc1ccc(Br)cc1)N1CCN(c2ccc([N+](=O)[O-])cc2)CC1	16	30	0	0	·	·
O=C(Nc1c(F)cccc1F)c1ccc(Cl)cc1	-1	3	7.7*	0	-1	-1
O=C(Cc1ccc(Cl)cc1)Nc1ccc(C(=O)N2CCCCC2)cc1	-22	1	1	0	·	·
CCOc1ccccc1N(CC(=O)N1CCCC1)S(=O)(=O)c1ccc(C)cc1	-1	-1	6.0*	0	0	-5
Cc1cc(C)cc(NS(=O)(=O)c2cc(C(N)=O)ccc2C)c1	7	14	13*	0	0	8
COc1cccc(CNC(=S)NC2CCCC2)c1	4	-7	6.3*	0	0	-7
Cc1cccc(NC(=O)c2cc3cc(Cl)ccc3o/c2=N\c2sc3c(c2C#N)CCCC3)c1	-9	-4	-1	0	·	·
CCOC(=O)CNC(=O)N1CCCC(N2CCOCC2)C1 (centres undefined)	-9	-5	-1	0	·	·
O=C(Cn1nnc(-c2ccc3c(c2)OCO3)n1)Nc1ccc(OC(F)(F)F)cc1	-1	10	2	0	·	·
COC(=O)c1ccc(NC(=O)C2CCN(C(=O)c3ccc(Br)cc3)CC2)cc1	2	8	0	0	·	·
O=C(Nc1nc2c(s1)-c1cccc3cccc-2c13)C1CC1	-27	-1	5.0*	0	2	13
SMILES	TEAD-YAP block	MITF primary	GPR151 activ	FBW7 activator	GPR151 confirm	GPR119 ag
Cc1ccc(S(=O)(=O)N2CCCC(N3CCOCC3)C2)s1 (centres undefined)	-2	5	6.3*	0	0	4
O=C(CN1C(=O)COc2ccccc21)Nc1cccc(F)c1	-7	11	5.2*	0	0	8
CSc1nc(C)c2c(n1)OC(CBr)C2 (centres undefined)	1	0	5.0*	0	-1	-5
Cc1ccc(S(=O)(=O)N(CC(=O)N2CCOCC2)CC(=O)N2CCOCC2)cc1	-9	-14	6.6*	0	2	-1
COc1ccccc1C(=O)NCC(=O)OCC(=O)Nc1ccc(C(N)=O)cc1	-11	0	0	0	·	·
COc1ccc(S(=O)(=O)CCC(=O)Nc2ccccc2Br)cc1	-9	3	9.4*	0	0	-4
Nc1cccc(-c2cc(C(=O)O)c3cc(Br)ccc3n2)c1	-1	7	6.7*	0	-1	-12
COc1ccc(/C=C(/C#N)c2nc3c(s2)CC(C)CC3)cc1 (centres undefined)	-12	7	1	0	·	·
CCOc1ccc(NC(=O)CC2SC(=O)N(CC(=O)c3ccccc3)C2=O)cc1 (centres undefined)	5	-6	0	0	·	·
Cn1nccc1Nc1cc(C(=O)Nc2ccccc2)c2ccccc2n1	-4	21	-2	0	·	·
CCCCC(=O)Nc1cnc(NC(=O)c2ccccc2F)cc1C	-14	9	-1	0	·	·
Cc1cc(C(F)(F)F)nc2snc(Br)c12	2	8	5.2*	0	-1	-9
COCCCNC(=O)C1Sc2nnc(-c3ccccc3)n2NC1c1ccc(OC)cc1 (centres undefined)	-1	3	1	0	·	·
O=c1[nH]c2ccc(S(=O)(=O)NCc3ccco3)cc2o1	-3	-2	6.0*	0	0	4
C=C1C(C(=O)Nc2ccc3c(c2)OCCO3)C1C(=O)Nc1ccc2c(c1)OCCO2 (centres undefined)	5	-8	0	0	·	·
Cc1cc(NCc2ccccc2)nc(-c2ccc(N3CCN(C)CC3)cc2)n1	7	14	14*	0	-1	-6
Cc1c(NC(=O)c2ccc(OCc3c(F)cccc3Cl)cc2)c(=O)n(-c2ccccc2)n1C	5	4	8.3*	0	2	-2
CCCNCCC1CCC(=O)N1CCc1cccc(OC)c1 (centres undefined)	-11	9	6.7*	0	-1	10
COc1ccc(C)cc1NC(=S)N1CCN(c2ccccn2)CC1	-6	0	5.1*	0	0	-5
C=C(C)CN1C(=O)NC(CC)(C2CCN(Cc3ccccc3C)CC2)C1=O (centres undefined)	-25	18	0	1	·	·
CC(C)(C)OC(=O)C(Cl)(C(=O)OC(C)(C)C)c1ncc([N+](=O)[O-])cc1[N+](=O)[O-]	55*	5	14*	0	0	13

Screening data: PubChem BioAssay, The Scripps Research Institute Molecular Screening Center
